An excerpt weighted towards active compounds, which were near 12% of everything screened.
Marburg entry inh: qHTS for inhibitors of binding or entry into cells for Marburg Virus; Marburg virus pseudotyped entry inhibition, cell reporter; Potency, µM (highest dose often 37.8 µM), most hits filed as inhibitors; 1.8% of 300,000 active; AID 540276, 2011; calls by dose curve; tested in HEK293 cells
LASV entry inh: qHTS for Inhibitors of binding or entry into cells for Lassa Virus; Lassa virus pseudotype entry inhibition, cell reporter; Potency, µM (top dose mostly 37.9 µM), actives largely listed as inhibitors; 1.2% of 300,000 active; AID 540256, 2011; calls by dose curve; tested in HEK293 cells; also: nearly all actives have a fitted effect of over 50% in size
Shiga inhibitor: A qHTS for Small Molecule Inhibitors of Shiga Toxin; Vero cells, Shiga toxin protein synthesis inhibition reporter; inhibition, % at 38.7 µM; AID 2315, 2010; 9.2% of 290,000 active; in the data active = inhibition mostly above about 28%, no sharp cut-off; inactive = mostly below about 43%
CHX counter: Cycloheximide Counterscreen for Small Molecule Inhibitors of Shiga Toxin; cell reporter, cycloheximide protein synthesis inhibition counterscreen; max response, %; 12% of 300,000 active; AID 2314, 2010; in the data active = max response mostly above about 13%, no sharp cut-off; inactive = mostly below about 14%; also: read at 38.3 µM for the half of the compounds with a filed dose
Large screens that a line does not name were inactive; ! = repeats disagree.

COc1ccc(CCNC(=O)C2CCN(C(=O)c3ccc(Cl)cc3)CC2)cc1	Marburg entry inh inconclusive
CS(=O)(=O)CCNCc1ccc(-c2ccc3ncnc(Nc4ccc(OCc5cccc(C(F)(F)F)c5)cc4)c3c2)o1	LASV entry inh 28µM (no result: Marburg entry inh, Shiga inhibitor, CHX counter)
Clc1ccc(OCCSCc2nc3ccccc3[nH]2)cc1	none
CC(=O)OC1OCCOC1NC(=S)Nc1cccc(C(F)(F)F)c1 (centres undefined)	Shiga inhibitor 66, CHX counter 19
CCCCN1C(=O)C(=O)N(CC(=O)N2N=C3/C(=C/c4ccco4)CCCC3C2c2ccco2)C1=O (centres undefined)	Shiga inhibitor 49.4, CHX counter 20.4
Cc1ccc(CCNC(=O)C2CCN(S(=O)(=O)c3ccc4c(ccn4C)c3)CC2)cc1	none (no result: Marburg entry inh, Shiga inhibitor, CHX counter)
COC(=O)N/N=C/c1cc(OC)c(O)c([N+](=O)[O-])c1	Shiga inhibitor 76.9, CHX counter 92.2
COc1ccc(-n2c(Cc3cccn3C)nnc2SCC(=O)NCCc2ccccc2)cc1	none
CN1CCc2c(sc3c2C(=O)NC(c2ccccc2)N3)C1 (centres undefined)	LASV entry inh inconclusive, Shiga inhibitor active, CHX counter 20
CSc1cccc(-n2cc(-c3ccc4c(c3)OCO4)[nH]c2=O)c1	Marburg entry inh inconclusive, Shiga inhibitor 83, CHX counter 29
COc1ccc(S(=O)(=O)NCCc2csc(-c3ccc(F)cc3)n2)cc1	none (no result: Marburg entry inh, Shiga inhibitor, CHX counter)
CN(C)C(=O)c1cc(C(=O)c2ccccc2F)c[nH]1	none (no result: Marburg entry inh, LASV entry inh)
Cc1cc(/C=C(\C#N)C(=O)Nc2ccccc2)c(C)n1-c1cccnc1	Marburg entry inh inconclusive, LASV entry inh inconclusive, Shiga inhibitor 62, CHX counter 33
CSc1nsc(SCC(=O)Nc2ccccc2C(N)=O)n1	Shiga inhibitor 38, CHX counter 11 (no result: LASV entry inh)
CN(C)S(=O)(=O)c1ccc(N2CCCC2)c(C(=O)Nc2nc(-c3ccc(F)c(F)c3)cs2)c1	Marburg entry inh inconclusive, CHX counter 28
COC(=O)c1ccccc1NC1=C/C(=N\S(=O)(=O)c2cccs2)c2ccccc2C1=O	Marburg entry inh 3.66µM, LASV entry inh 4.47µM, CHX counter 27.8
Cc1ccc(OCC(O)Cn2c(=N)n(CCN3CCCCC3)c3ccccc32)cc1 (centres undefined)	Marburg entry inh 8.2µM, LASV entry inh inconclusive
CCCn1c(-c2cccc(F)c2)nc2c1c(=O)[nH]c(=O)n2Cc1ccccc1	LASV entry inh inconclusive
CC(=O)c1cccc(NC(=O)C2CCN(S(=O)(=O)c3ccc4c(c3)CCCN4C(C)=O)CC2)c1	none (no result: Marburg entry inh, Shiga inhibitor, CHX counter)
CN(CC(=O)Nc1ccc2c(c1)OCCO2)S(=O)(=O)c1ccc(Br)s1	CHX counter 24.7
COc1cccc2sc3ccc(NCc4ccc5c(c4)OCO5)cc3c(=O)c12	CHX counter 19 (no result: Marburg entry inh, LASV entry inh)
COc1cccc(CNc2cccc(C(F)(F)F)c2)c1O	Marburg entry inh inconclusive, LASV entry inh inconclusive
O=[N+]([O-])c1ccc(NN=Cc2cccc([N+](=O)[O-])c2)cc1	none (no result: Shiga inhibitor, CHX counter)
CC1=NN(c2ccccc2)C(=O)/C1=C\c1cn(C)c2ccccc12	none
Cc1cc(C)cc(N(CCC#N)C(=O)CSc2nc3ccccc3c(=O)[nH]2)c1	Marburg entry inh 10µM, LASV entry inh inconclusive (no result: Shiga inhibitor, CHX counter)
O=C(/C=C/c1ccccc1Cl)Nc1ccc2c(c1)C(=O)NC2=O	Shiga inhibitor 58.5 (no result: Marburg entry inh, LASV entry inh)
COc1cccc(N=c2oc3ccc(OC)cc3cc2-c2nc3ccccc3[nH]2)c1	Marburg entry inh inconclusive, LASV entry inh inconclusive, Shiga inhibitor 94.1, CHX counter 40.3
COC(=O)COc1ccc(-c2nccc(-c3ccccn3)n2)cc1	LASV entry inh inconclusive
CC(=O)N/N=C(\C)C1COc2ccccc2O1 (centres undefined)	Marburg entry inh inconclusive
COc1nc(Oc2ccc(=O)n(-c3ccccc3)n2)nc(N(C)C)n1	none (no result: Shiga inhibitor, CHX counter)
Nc1nnc(SCC(=O)c2ccc3ccccc3c2)s1	Marburg entry inh inconclusive, LASV entry inh inconclusive, Shiga inhibitor 151, CHX counter 85
CN(C)c1ccc(/C=C/C(=O)c2ccccc2)cc1[N+](=O)[O-]	Marburg entry inh inconclusive, Shiga inhibitor active, CHX counter 62
COc1ccc(Nc2ncnc3sc(-c4ccccc4)cc23)cc1	none
C#CCNC(=O)C1=C[C@H](C2CCCCC2)[C@@H](CCCO)[C@H](OCC)O1	none (no result: Marburg entry inh, LASV entry inh)
Cc1cc(C)c2oc(-c3ccc(C)c(NC(=S)NC(=O)c4cccs4)c3)nc2c1	Shiga inhibitor 39, CHX counter 17
O=C(Nc1ccc2ccccc2c1)C(=O)C1C(=O)Nc2ccccc21 (centres undefined)	Shiga inhibitor 66, CHX counter 32 (no result: Marburg entry inh, LASV entry inh)
O=C(/C=C/c1ccc2c(c1)OCO2)NC1CCCC1	CHX counter 27 (no result: Marburg entry inh, LASV entry inh, Shiga inhibitor)
COc1ccc(C(=O)c2oc3ccccc3c2N)cc1	Shiga inhibitor active, CHX counter 93
O=C(COc1ccc(Cl)cc1Cl)NC(=S)N1CCCc2ccccc21	LASV entry inh inconclusive, Shiga inhibitor 66.9, CHX counter 43.4
O=[N+]([O-])c1ccc2nc(-c3ccncc3)[nH]c2c1	CHX counter 32.5 (no result: Marburg entry inh, LASV entry inh)
CCOC(=O)N1CCN(C(=O)CSCC(=O)Nc2nc(-c3ccccc3)cs2)CC1	Marburg entry inh inconclusive, Shiga inhibitor 30
Cc1cc(C)c(NC(=O)NC(=O)c2cccc(F)c2)c(C)n1	CHX counter 15
Cc1ccccc1NS(=O)(=O)c1ccc(C(=O)NCC(c2ccco2)N(C)C)cc1 (centres undefined)	none (no result: Shiga inhibitor, CHX counter)
